High-throughput results as filed in PubChem.
APP 5'UTR act = activates APP 5'UTR luciferase reporter; SH-SY5Y APP 5'UTR luciferase reporter, luminescence; zero percent = DMSO vehicle wells; AID 1276; 190,000 tested, 1% active; activation, % at 2 µM;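 active = activation above a set limit, based on mean plus 3 SD of controls, cut at about 140% in these data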
NF-kB expr up = raises NF-kB expression in human neuronal cells | fold change at 12.5 µM | NF-kB reporter expression; stronger effect = higher value | 190,000 tested, 1.6% active; in the data active = fold change above about 3.3
hgDAF12 agonist = activates the H. glycines DAF-12 receptor ligand-binding domain | HEK293 GAL4-hgDAF12 UAS-luciferase reporter, agonist luminescence; normalized to butyrate control | activation, % at 6.8 µM | 370,000 tested, 1.8% active | AID 687014;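 active = activation above a cutoff set at the mean of all screened compounds plus 3 SD, cut at about 10% in these data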;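 also: 0% = DMSO wells and 100% = sodium butyrate wells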
ssDAF12 agonist = S. stercoralis DAF-12 activation, primary screen; HEK293 ssDAF-12/GRIP1 lit1-tk-luc reporter, luminescence; % of 3 µM dafachronic acid response; activation, % at 6.8 µM; 370,000 tested, 1% active;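 active = activation above the mean over all tested compounds plus 3 SD, cut at about 0.9% in these data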;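 also: 0% = DMSO-only wells and 100% = 3 µM delta7-dafachronic acid wells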
hcDAF12 agonist = H. contortus DAF-12 activation, primary screen | HEK293 hcDAF-12 lit1-tk-luc reporter, luminescence; 0% DMSO, 100% Δ7-dafachronic acid | activation, % at 6.8 µM | 370,000 tested, 1.4% active | AID 652067;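 active = activation above the mean of all tested compounds plus 3 SD, cut at about 5.5% in these data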;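 also: 100% = response to 3 µM Δ7-dafachronic acid high control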
LXR ag = LXR-beta agonism as hcDAF-12 counter-screen; 3,400 tested, under 10 active; AID 743027; HEK293 Gal4-LXR tk-luc reporter, luminescence, 24 h; normalized: DMSO 0%, positive control 100%; activation, % at 6.8 µM; shares compounds with hcDAF12 agonist;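 active = mean percent activation of the reporter above a cutoff set as the average over tested compounds plus their standard deviation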
Target sequence (P55055 whole entry, looked up, the tested form may be a part): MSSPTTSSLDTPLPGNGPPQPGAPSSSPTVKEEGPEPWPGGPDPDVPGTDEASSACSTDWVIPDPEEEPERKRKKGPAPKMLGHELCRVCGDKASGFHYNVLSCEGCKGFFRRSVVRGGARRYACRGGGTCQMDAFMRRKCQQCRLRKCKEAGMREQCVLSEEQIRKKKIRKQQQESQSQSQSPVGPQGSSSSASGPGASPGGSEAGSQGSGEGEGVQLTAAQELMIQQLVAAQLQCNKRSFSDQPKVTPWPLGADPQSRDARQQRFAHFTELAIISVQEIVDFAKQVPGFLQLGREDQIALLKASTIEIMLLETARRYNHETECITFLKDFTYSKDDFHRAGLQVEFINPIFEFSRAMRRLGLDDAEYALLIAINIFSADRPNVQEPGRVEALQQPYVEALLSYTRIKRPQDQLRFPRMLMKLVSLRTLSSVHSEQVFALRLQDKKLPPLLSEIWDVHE
hcDAF12 ag = confirmation of H. contortus DAF-12 agonists. activation, % at 6.8 µM. HEK293 hcDAF-12 lit1-tk-luc reporter, luminescence; % of Δ7-dafachronic acid response. 3,400 tested, 61% active. shares compounds with hcDAF12 agonist;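 active = mean activation across triplicate tests above the threshold derived from the earlier primary screen, cut at about 5.5% in these data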;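 also: 0% = DMSO only wells and 100% = 3 µM Δ7-dafachronic acid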
The depositor's hits bear a star; nt = no result shown. An excerpt weighted towards active compounds, which were near 3.4% of everything screened.

SMILES	APP 5'UTR act	NF-kB expr up	hgDAF12 agonist	ssDAF12 agonist	hcDAF12 agonist	LXR ag	hcDAF12 ag
Cc1ccc(-c2nc3n(n2)Cc2ccccc2-3)cc1	197.3*	4.17*	8.0	2.4*	15.8*	1.8	19.9*
Cc1ccc(-n2c(SC/C=C/c3ccccc3)nnc2-c2cccs2)cc1	nt	nt	0.4	-1.6	-1.8	nt	nt
O=C(NNc1nc2ccccc2s1)Nc1ccccc1	114.6	1.72	5.2	0.2	7.2*	0.6	4.0
Cc1nc(NC(=O)c2ccc(Cl)cc2)sc1Cc1ccc2c(c1)OCO2	4.8	1.49	3.8	-0.3	-2.2	nt	nt
CCN(Cc1cn(Cc2ccccc2)nn1)S(=O)(=O)c1ccc(N2CCCC2)cc1Br	nt	nt	2.0	-2.0	-2.5	nt	nt
CCOC(=O)N/C(N)=N/c1nc2ccccc2s1	199.3*	7.03*	10.6*	0.2	7.0*	1.3	5.2
CCCCNS(=O)(=O)CC1NCc2cc(F)ccc21 (configuration not stated)	nt	nt	-1.9	-1.5	-0.7	nt	nt
COc1ccc(NC(=O)Nc2cccc3c2O[C@H](CN(C)C(=O)Nc2c(C)noc2C)[C@@H](C)CN([C@H](C)CO)C3=O)cc1	nt	nt	1.1	-1.2	7.0*	-0.3	-0.2
N#Cc1ccc(/C=C2\CC3(OC(=O)c4ccccc4)CCCN2C3)cc1 (configuration not stated)	nt	nt	-2.2	-1.2	-1.6	nt	nt
CC(=O)O[C@H]1[C@H](OC(C)=O)C[C@]2(OC(C)=O)C[C@H]1OC2=O	nt	nt	2.4	-1.3	-1.9	nt	nt
COc1ccc(CNC(=O)Cc2c(C(=O)O)[nH]c3ccccc23)c(OC)c1	nt	nt	1.1	1.9*	6.9*	-0.4	1.9
c1ccc(C2=NN(c3ccccc3)CC2)cc1	nt	nt	11.2*	0.7	6.7*	0.4	3.6
COc1ccc(C(=O)N=c2sccn2C)cc1	54.1	2.02	4.6	-0.1	1.8	nt	nt
Cc1ccc(-c2cc(=O)c3cc(C)ccc3[nH]2)cc1	114.8	5.8*	8.0	0.6	7.0*	1.4	7.0*
Nc1[nH]c2cc(C(F)(F)F)ccc2c1C(=O)NCc1ccc(F)cc1	nt	nt	-0.4	-0.2	7.0*	-0.3	4.4
O=C(O)c1ccc(N/N=C/C(Br)=C/c2ccccc2)cc1	nt	nt	22.1*	0.8	8.1*	1.9	13.1*
Cc1ccc(Cl)c2c(N=Nc3ccccc3)c(O)[nH]c12	nt	nt	5.9	0.9*	7.7*	0.8	10.4*
Oc1ccc(-c2cn3cc(C(F)(F)F)ccc3n2)cc1	228.7*	13.3*	12.0*	0.6	7.7*	2.6	9.0*
Cc1ccccc1C(=O)O/N=C(\N)c1ccccc1	nt	nt	8.4	0.9*	10.4*	2.4	25.1*
CCc1ccc(N=Nc2ccc(O)c3[nH]cnc23)cc1	nt	nt	8.1	1.0*	7.8*	0.3	8.6*
N/C(=N\OC(=O)c1cccc2ccccc12)c1ccncc1	nt	nt	3.7	2.3*	7.5*	0.2	4.2
Cc1c(C(=O)Nc2ccc(N3CCOCC3)cc2)oc2ccccc12	67.6	1.66	4.7	-0.1	10.5*	0.8	8.6*
Oc1ccc2ccccc2c1N=Nc1ccccn1	-83.3	1.19	-8.1	-1.8	-1.5	nt	nt
CN(C)c1ccc(N=Nc2ccccc2Br)cc1	nt	nt	12.0*	1.6*	20.1*	1.7	18.9*
Cc1ccccc1NC(=O)CSc1nnc(-c2cc(-c3ccccc3)n[nH]2)n1N	nt	nt	4.1	-1.8	0.0	nt	nt
SMILES	APP 5'UTR act	NF-kB expr up	hgDAF12 agonist	ssDAF12 agonist	hcDAF12 agonist	LXR ag	hcDAF12 ag
CCc1ccc(-n2nc3cc(C)c(N)cc3n2)cc1	nt	nt	14.0*	4.1*	15.7*	1.9	20.0*
O=C(CCn1nnc2ccccc21)N1CCN(c2ccccc2F)CC1	nt	nt	11.1*	0.0	8.8*	0.4	5.1
COc1ccc(N2C(=O)[C@@H]3[C@H](C2=O)[C@H]2C=CC=NN2[C@@H]3C(=O)Nc2ccc(Cl)cc2)cc1	nt	nt	-1.0	0.2	6.5*	-0.3	1.3
Cc1nn2c3c(cnc2c1-c1ccccc1)C(=O)CCC3	15.2	1.38	-0.6	-0.5	-0.4	nt	nt
CCOC(=O)c1sc(NC(=O)c2cccs2)nc1C	6.3	1.57	5.7	1.9*	11.2*	1.0	6.3*
CC(=O)c1cccc(NC(=O)c2cc3ccccn3n2)c1	78.4	1.92	7.4	-0.4	1.3	nt	nt
O=C(CSc1nnc(SCc2cccc3ccccc23)s1)Nc1ccc(S(=O)(=O)Nc2nccs2)cc1	nt	nt	2.6	-1.1	-1.5	nt	nt
Cc1cc(N)n2ncc(-c3ccc(Cl)cc3)c2n1	96.0	2.12	9.9	0.2	6.7*	0.8	4.9
COC(=O)c1ccc(-c2nc(-c3cccs3)no2)cc1	136.0*	1.01	13.7*	1.8*	6.8*	0.9	4.1
Clc1ccc(-c2nc3c4ccccc4ccn3c2Cc2ccsc2)cc1	nt	nt	7.6	0.1	8.8*	0.1	5.8*
c1ccc(-c2noc(-c3cccc4ccccc34)n2)cc1	99.7	6.14*	12.4*	2.9*	16.6*	1.1	16.4*
CSc1nsc(NN)n1	nt	nt	10.6*	0.1	7.7*	-0.1	5.4
CC(C)(C)c1ccc(C(=O)N2CCN(c3ncccn3)CC2)cc1	nt	nt	-0.2	-0.6	-1.6	nt	nt
Cc1ccc2oc(C(=O)Nc3cc(C)on3)c(C)c2c1	nt	nt	11.1*	2.5*	11.3*	1.5	13.7*
C[C@H]1[C@@H](N(C)Cc2ccccc2)CC[C@@]23CCCN2C(=O)CCC[C@@H]13	nt	nt	4.0	-1.5	0.6	nt	nt
Cc1cc(NCCOCCO)n2ncc(-c3ccc(Cl)cc3)c2n1	151.7*	3.65*	9.8	1.0*	6.7*	1.3	6.8*
CC(=O)N1CCN(c2cc(-c3ccco3)nc3cc(-c4ccccc4)nn23)CC1	nt	nt	-3.4	-1.6	-3.2	nt	nt
O=C(NCc1ccccc1)c1ccc(CO)cc1	nt	nt	-1.6	-0.1	-1.8	nt	nt
Cc1c(C(=S)Nc2ccccc2)cnn1-c1ccccc1	27.6	1.79	3.3	-0.3	-1.0	nt	nt
COc1ccc2[nH]c(=O)c(CNc3ccccc3OC)cc2c1	nt	nt	-1.0	-0.6	2.7	nt	nt
CCC(=O)Oc1ccc(-c2cnc3ccccc3n2)cc1	175.4*	6.83*	11.3*	0.7	7.1*	2.0	10.3*
Fc1ccc(-c2n[nH]c(=S)n2N=Cc2cccc(OCc3ccccc3)c2)cc1	nt	nt	2.5	-1.5	-1.9	nt	nt
COc1ccc(-c2cc(-c3nnc4sc(-c5cccs5)nn34)[nH]n2)cc1	nt	nt	5.5	-1.1	0.0	nt	nt
Fc1cccc(Cc2c(C3CCCCC3)nc3c4ccccc4ccn23)c1	nt	nt	10.4	0.9	8.6*	0.1	4.9
